assay: High-throughput drug toxicity screening in the BPDCN cell line Gen2.2 (AID 1224824); conditions: Gen2.2 BPDCN cells; at 45.8 µM (top of the series) unless noted
Excerpt: Blastic plasmacytoid dendritic cell neoplasm (BPDCN) is a rare, aggressive and largely incurable hematologic malignancy originating from plasmacytoid dendritic cells (pDCs). Although an initial response to chemotherapy is common, BPDCN prognosis is extremely poor and most patients relapse with drug-resistant disease leading to a median overall survival of ~1 year after diagnosis. To explore novel potential therapeutic strategies in BPDCN, we performed a high-throughput drug toxicity screening in BPDCN cell liens, using of a library of 1,912 small molecules, enriched for compounds that are either approved or in early stages of development for cancer therapy.
A total of 500 exponentially growing Gen2.2 cells were seeded per well in 5 uL of media (RPMI + Glutamine, without phenol red plus10% FBS and 1X Pen/Strep) into 1536-well solid white high base tissue culture treated Greiner One Bio Plates (789173-F), using a multidrop combi dispenser and a small sterile cassette. Compounds and controls totaling 23nL per well (negative control DMSO and positive control 9.2 uM Bortezomib-final) were immediately added to the plates using a 1536 head pin tool from Kalypsys. The plates were then covered with stainless steel gasket lids from Kalypsys and incubated for 48 hours at 37C under 95% relative humidity with 5% CO2. After 48 hours, the plates were removed and allowed to reach room temperature before 3 uL of Cell Titer Glo reagent (Promega) were added using an Aurora Flying Reagent Dispenser Bioraptor. The plates were then spun at 1000 rpms to remove bubbles and incubated for 15 minutes at room temperature before reading on a ViewLux using a luminescent filter with a 10 second exposure. The relative luciferase units were used to calculated percent activity using DMSO as 100% and Bortezomib as 0%.

SMILES	cell viability, % of control (lower = more cytotoxic)
NC(=O)Nc1cc(-c2ccc(CN3CCOCC3)cc2)sc1C(N)=O	26.1%
C#Cc1cccc(Nc2ncnc3cc(OCCOC)c(OCCO)cc23)c1	38.2%
CC(C)Oc1ccc(C(=O)N[C@H](CNC(=O)CN(C)C)Cc2ccc(-c3cn4cccc([C@H](C)O)c4n3)cc2)cc1Cl	61.2%
CC(C)(N)c1ccc(-c2nc3ccccc3nc2-c2ccccc2)cc1	8.3%
Cc1cc(C(=O)NOCCO)c(Nc2ccc(I)cc2F)n(C)c1=O	7.2%
C#C[C@]1(O)CC[C@@H]2[C@@H]3CCc4cc(O)ccc4[C@H]3CC[C@@]21C	67.3%
CC(=O)O[C@H]1C[C@@H]2CC[C@H]3[C@H]4C[C@H]([N+]5(C)CCCCC5)[C@@H](OC(C)=O)[C@@]4(C)CC[C@@H]3[C@@]2(C)C[C@H]1[N+]1(C)CCCCC1	232%
CC(=O)O[C@]1(C(C)=O)CC[C@H]2[C@@H]3C=C(C)C4=CC(=O)CC[C@]4(C)[C@@H]3CC[C@@]21C	5.55%
O=C(C=Cc1ccc(CN(CCO)CCc2c[nH]c3ccccc23)cc1)NO	4.89%
C[C@H]1COc2c(N3CCN(C)CC3)c(F)cc3c(=O)c(C(=O)O)cn1c23	160%
O=C(CCCCCCC(=O)Nc1cccnc1)NO	20.5%
C[C@@H]1[C@H](C)CC[C@]2(C(=O)O)CC[C@]3(C)C(=CC[C@@H]4[C@@]5(C)C[C@@H](O)[C@H](O)[C@@](C)(CO)[C@H]5CC[C@]43C)[C@@H]12	106%
CCc1nc(-c2cccc(C)c2)c(-c2ccnc(NC(=O)c3ccccc3)c2)s1	229%
C[C@H]1C[C@H]2[C@@H]3CCC4=CC(=O)C=C[C@]4(C)[C@@H]3C(=O)C[C@]2(C)[C@@]1(O)C(=O)CO	87.7%
C[C@@H](Oc1ccc2[nH]nc(C=Cc3cnn(CCO)c3)c2c1)c1c(Cl)cncc1Cl	8.4%
O=C1c2cccc(O)c2C(=O)c2c(O)cc(CO)cc21	161%
NC[C@H]1O[C@H](O[C@H]2[C@@H](O)[C@@H](O[C@H]3O[C@H](CO)[C@@H](O)[C@H](N)[C@@H]3O)[C@H](N)C[C@@H]2N)[C@H](N)C[C@H]1O	200%
Nc1ccc(C(=O)Nc2cccc(-c3nc(N4CCOCC4)c4oc5ncccc5c4n3)c2)cn1	15.1%
N#Cc1cc(NC(=O)Nc2nnc(-c3ccncc3)s2)ccc1-c1cn[nH]c1	92.3%
C=C1C(=O)O[C@H]2[C@@H]1CCC(C)=CCC[C@@]1(C)O[C@@H]21	2.53%

SMILES	cell viability, % of control (lower = more cytotoxic)
O=C(Nc1cc2cc[nH]c2cn1)c1ccccc1	13.5%
CCc1cc(C(C)=NOCc2ccc(C3CCCCC3)c(C(F)(F)F)c2)ccc1CN1CC(C(=O)O)C1	68%
CO[C@@H]1[C@@H](O)[C@H](O)[C@@H](n2c3c(Cl)cccc3c3c4c(c5c6cccc(Cl)c6[nH]c5c32)C(=O)NC4=O)O[C@@H]1CO	12.9%
c1cncc(CN2CCC(n3ncc4c(N5CCOCC5)nc(-c5ccc6[nH]ccc6c5)nc43)CC2)c1	12.4%
CC(C)c1cc(C(C)C)c(CC(=O)NS(=O)(=O)Oc2c(C(C)C)cccc2C(C)C)c(C(C)C)c1	94.3%
CC1(C)O[C@@H]2C[C@H]3[C@@H]4CCC5=CC(=O)C=C[C@]5(C)[C@@H]4[C@@H](O)C[C@]3(C)[C@]2(C(=O)CO)O1	97.8%
COc1ccc(S(=O)(=O)Nc2cc(-c3c(O)ccc4ccccc34)c(O)c3ccccc23)cc1	5.48%
COc1cccc2c1C(=O)c1c(O)c3c(c(O)c1C2=O)C[C@@](O)(C(=O)CO)C[C@@H]3O[C@H]1C[C@H](N)[C@H](OC2CCCCO2)[C@H](C)O1 (stereo not given in full)	5.53%
Nc1ccn(C[C@@H](CO)OCP(=O)(O)O)c(=O)n1	138% [at 23.2 µM]
CCOc1cc2ncc(C#N)c(Nc3ccc(OCc4ccccn4)c(Cl)c3)c2cc1NC(=O)C=CCN(C)C	4.27%
OCCNC1CCCc2c1[nH]c1ccc(-c3ccccc3)cc21 (stereo not given)	1.69%
NC(=O)c1cccc(-c2cccc(OC(=O)NC3CCCCC3)c2)c1	128%
CS(=O)(=O)N1CCc2c(-c3cnc(N)nc3)nc(N3CCOCC3)nc21	10.4%
C[C@@]12C(=O)OC(=O)[C@@]1(C)C1CCC2O1	5.4%
O=C1NC(=O)C(=Cc2ccc3nccc(-c4ccncc4)c3c2)S1	3.73%
N=c1ccn2c(n1)O[C@H]1[C@@H](O)[C@@H](CO)O[C@H]12	70.9%
CN[C@@H]1C[C@H]2O[C@@](C)([C@H]1OC)n1c3ccccc3c3c4c(c5c6ccccc6n2c5c31)C(=O)N[C@H]4O	13%
CCOC(=O)C1=C(C)NC(=S)NC1c1cccc(O)c1 (stereo not given)	48.9%
NS(=O)(=O)OC[C@@H]1C[C@@H](n2ccc3c(N[C@H]4CCc5ccccc54)ncnc32)C[C@H]1O	6.59%
N#CC(=Cc1ccc(O)c(O)c1)C(=O)NCc1ccccc1	70.4%
